In PubChem BioAssay (EPA / NIEHS):
Activity calls are given as the source filed them. The calls were made as follows: active = hit-call score of the fitted dose curve at least 0.9, where 1 is the maximum; inactive = score below 0.9.

Experiment: Tanguay_ZF_120hpf_MUSC: Oregon State University Tanguay Lab 120 Hour Post-fertilization zebrafish Assay for Muscle Malformation (AID 2284401)
Procedure, shortened: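 Dechorionated Tropical 5D wild-type zebrafish embryos exposed statically from 6 to 120 hpf at 28C, one per well, in 0.64% DMSO. Muscle malformation scored present/absent by brightfield microscopy at 120 hpf, fitted against DMSO.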

Row | SMILES | outcome
1 | O=C(O)C(F)(F)C(F)(F)C(F)(F)C(F)(F)F | inactive
2 | NC(=O)C(F)(F)C(F)(F)C(F)(F)C(F)(F)C(F)(F)C(F)(F)C(F)(F)F | inactive
3 | FC(F)(F)C(F)(F)C(F)(F)C(F)(F)C(F)(F)C(F)(F)C(F)(F)C(F)(F)CCS | inactive
4 | CN(CCO)S(=O)(=O)C(F)(F)C(F)(F)C(F)(F)C(F)(F)C(F)(F)C(F)(F)C(F)(F)C(F)(F)F | inactive
5 | NS(=O)(=O)C(F)(F)C(F)(F)C(F)(F)C(F)(F)C(F)(F)C(F)(F)F | inactive
6 | OCCCCC(F)(F)C(F)(F)C(F)(F)C(F)(F)F | inactive
7 | OCCCC(F)(F)C(F)(F)C(F)(F)F | inactive
8 | O=S(=O)(O)CCC(F)(F)C(F)(F)C(F)(F)C(F)(F)C(F)(F)C(F)(F)F | inactive
9 | C=C(C)C(=O)OCCC(F)(F)C(F)(F)C(F)(F)C(F)(F)C(F)(C(F)(F)F)C(F)(F)F | inactive
10 | OCC(F)(F)C(F)(F)C(F)(F)C(F)(F)C(F)(F)C(F)(F)F | inactive
